# Laboratory results taken from PubChem BioAssay (NCI).
# The panel holds about 83,000 compounds, 20% with a hit somewhere; the sample as a whole holds those more often.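 Each cell line was grown in a 96-well plate and treated with one concentration of compound for 48 hours. Values below 10 were considered active.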 A number with no mark means an inactive call. Active and inactive are the calls of the source.
# System: MDA-MB-468 breast
# Assay: NCI-60 one-dose screen, 48 h (100 = growth as untreated, 0 = no growth, -100 = all killed)
# Conditions: 10 µM unless noted
row,SMILES,growth
1,CCCCCCN1CSC(=S)N(CCCCCC)C1,89%
2,O=C(Nc1ccc(NCCN2CCOCC2)nc1)c1ccc([N+](=O)[O-])cc1,104%
3,Clc1ccc2c(NCCCn3ccnc3)c3oc4ccc(Cl)cc4c3nc2c1,31.3%
4,Cc1sc2c(c1C)c(=O)nc1c(-c3nc4ccccc4s3)n[nH]n12,101%
5,CC1(C)N=C(N)N=C(N)N1c1cccc(CCCCOc2ccccc2)c1,10.1%
6,CC(CN(C)C)CN1c2ccccc2CCc2ccccc21 (stereo unspecified),41.7%
7,C#Cc1ccc(-n2c(/C=C/c3cc(OC)cc(OC)c3)nc3ncccc3c2=O)cc1,37.4%
8,Nc1c(C(=O)Nc2ccccc2F)sc2nc3c(cc12)C(=O)CCC3,-15.2% (active)
9,c1ccc2c(c1)Nc1cc3ccccc3cc1N2,40.3%
10,COc1cccc2c1C=CC1(O2)Oc2cccc(OC)c2C=C1C (stereo unspecified),39.5%
11,COc1ccc(-c2csc(NC(=O)CSc3nc(C)c(-c4ccccc4)n3Nc3ccccc3)n2)cc1,91.3%
12,COc1c(N2CC3CCCNC3C2)c(F)cc2c(=O)c(C(=O)N/N=C/c3ccccc3)cn(C3CC3)c12 (stereo unspecified),83.7%
13,Cn1cc(-c2cc3ncnc(Nc4ccc(CC(=O)Nc5cc(C(C)(C)C)on5)cc4)c3s2)cn1,31.5%
14,COc1ccc2c(c1)NC1=C(C(=O)OC1)C2c1cc(OC)c2c(c1)OCO2 (stereo unspecified),-5.15% (active)
15,CCCCCC(=O)N(CCCC)CCCC,97.8%
16,CNc1nc(S(=O)c2ccc(C#N)cc2)nc2ccccc12 (stereo unspecified),-4.09% (active)
